hcDAF12 agonist – H. contortus DAF-12 activation, primary screen; activation, % at 6.8 µM; HEK293 hcDAF-12 lit1-tk-luc reporter, luminescence; 0% DMSO, 100% Δ7-dafachronic acid; actives 1.4% (n = 370,000); AID 652067;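 active = activation above the mean of all tested compounds plus 3 SD, cut at about 5.5% in these data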;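 note: 100% = response to 3 µM Δ7-dafachronic acid high control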
hgDAF12 agonist – agonists of H. glycines DAF-12 nuclear receptor | HEK293 GAL4-hgDAF12 UAS-luciferase reporter, agonist luminescence; normalized to butyrate control | activation, % at 6.8 µM | actives 1.8% (n = 370,000);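 active = activation above a cutoff set at the mean of all screened compounds plus 3 SD, cut at about 10% in these data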;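 note: 0% = DMSO wells and 100% = sodium butyrate wells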
DAX1 inh-1 – inhibitors of human orphan nuclear receptor DAX1 (NR0B1); inhibition, % at 6.75 µM; HEK293 Gal4-DAX1 luciferase reporter, luminescence; P51843; actives 0.99% (n = 340,000);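 active = inhibition above the mean over all tested compounds plus 3 SD, cut at about 4.2% in these data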;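 note: 0% = DAX1-transfected cells with DMSO and 100% = empty-vector control cells with DMSO; inhibition shows as a rise in luminescence from relieved DAX1 repression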
DAX1 inh-2 – DAX1 (NR0B1) inhibition, primary screen. HEK293T StAR-luciferase reporter, SF-1/DAX-1 repression relief. inhibition, % at 6.8 µM. actives 1.1% (n = 370,000);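 active = inhibition above the mean over all tested compounds plus 3 SD, cut at about 3.6% in these data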;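 note: 0% = DAX-1 cells with DMSO and 100% = cells lacking DAX-1 with DMSO; higher inhibition means more luminescence from relief of DAX-1 repression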
FXN GAA850 act – frataxin GAA850 promoter activation; actives 0.56% (n = 360,000); activation, % at 6 µM; HEK293 lucGAA850 FXN promoter luciferase reporter, 24 h; percent of 10 µM SAHA response; AID 540364;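 active = activation above the average of all compounds screened plus 3 SD, cutoff fixed separately per campaign, cut at about 7.5% in these data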;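 note: 0% = DMSO wells and 100% = 10 µM SAHA wells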
ssDAF-12 act – activators of S. stercoralis DAF-12 nuclear receptor; HEK293 ssDAF-12/GRIP1 lit1-tk-luc reporter, luminescence; % of 3 µM dafachronic acid response; activation, % at 6.8 µM; actives 1% (n = 370,000); AID 652126;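 active = activation above the mean over all tested compounds plus 3 SD, cut at about 0.9% in these data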;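 note: 0% = DMSO-only wells and 100% = 3 µM delta7-dafachronic acid wells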
hgDAF12 conf – hgDAF-12 agonism, confirmation assay; shares compounds with hgDAF12 agonist; HEK293 GAL4-hgDAF12 luciferase reporter, agonist mode; percent of butyrate response; activation, % at 6.8 µM; actives 80% (n = 3,300);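 active = mean activation over triplicate wells above the hit cutoff derived from the earlier primary screen, cut at about 11% in these data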;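 note: 0% = DMSO low control and 100% = 2 mM sodium butyrate high control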
LXRb DAF12 ctr – LXR-beta agonism as DAF-12 counter-screen | shares compounds with hgDAF12 agonist | HEK293 Gal4-LXR luciferase reporter, 24 h | activation, % at 6.8 µM | 3,300 tested, under 10 active;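 active = mean activation of the triplicate above a set limit carried over from the primary screen, none filed active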
Target sequence (P55055 whole entry, looked up, the tested form may be a part): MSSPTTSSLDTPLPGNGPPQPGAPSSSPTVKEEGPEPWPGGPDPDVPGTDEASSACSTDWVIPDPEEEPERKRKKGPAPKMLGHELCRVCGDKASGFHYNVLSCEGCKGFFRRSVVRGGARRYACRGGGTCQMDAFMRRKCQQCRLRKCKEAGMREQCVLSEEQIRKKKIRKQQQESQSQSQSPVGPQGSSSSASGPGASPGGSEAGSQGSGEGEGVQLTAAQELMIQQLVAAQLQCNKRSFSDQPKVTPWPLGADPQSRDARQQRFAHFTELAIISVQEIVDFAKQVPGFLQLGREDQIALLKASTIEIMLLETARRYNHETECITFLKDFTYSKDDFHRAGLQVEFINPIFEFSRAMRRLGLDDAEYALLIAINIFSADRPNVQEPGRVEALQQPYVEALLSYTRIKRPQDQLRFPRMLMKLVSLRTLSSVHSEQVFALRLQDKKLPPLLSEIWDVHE
Active calls of the source: *; · = not tested or not shown. Compounds with a hit are over-represented: about 4.5% of the library has one in this group of screens.

SMILES	hcDAF12 agonist	hgDAF12 agonist	DAX1 inh-1	DAX1 inh-2	FXN GAA850 act	ssDAF-12 act	hgDAF12 conf	LXRb DAF12 ctr
COCCC(=O)N1CCC(Oc2ccc(C(=O)NCCn3cccn3)cc2)CC1	-1	1	0	0	1	-1	·	·
CSc1ccc(-c2cc(=O)c3ccccc3o2)cc1	10*	18*	1	3.9*	7	3.1*	18*	1
COc1ccc(-c2cc(=O)c3cc(C)ccc3[nH]2)cc1	5.7*	16*	0	3	3	1	16*	1
Cc1ccc(C(=O)Nc2ccc3c(c2)CCC3)o1	3	16*	1	2	4	-1	22*	1
Cn1c(C(=O)N2CCN(Cc3ccccc3)CC2)cc2c(=O)n(C)c3ccccc3c21	0	0	0	2	1	-1	·	·
CCOC(=O)[C@@]12CCCC3=C1N(CCC3)C(=O)[C@H]2CC(=O)NCc1cccs1	0	-1	·	-1	·	-1	·	·
CN1CCN(c2ccc(NC(=O)c3cccs3)cc2)CC1	4	15*	5.7*	4.3*	7	0	12*	1
CCOc1ccc(NC(c2ccccn2)c2oc(CO)cc(=O)c2O)cc1 (configuration not stated)	4	14*	2	3	5	1.4*	13*	0
Clc1cccc(CNc2ccn3nc(-c4cccc(Cl)c4)cc3n2)c1	3	13*	·	1	3	0	9	0
Cn1c(-c2ccc(Br)o2)nc2ccccc21	5.8*	15*	2	3.7*	5	1.0*	15*	1
O=C(N/N=C/c1ccccc1Cl)c1cccc(F)c1	3	17*	2	3.7*	4	0	13*	1
NS(=O)(=O)c1ccc(CNC(=O)/C=C/c2cccc([N+](=O)[O-])c2)cc1	-2	-3	-1	0	0	-1	·	·
O=C(Nc1ccc2[nH]ncc2c1)c1cccc(F)c1	0	8	2	1	3	0	·	·
Cc1ccnc(NC(=O)c2ccc(OCc3c(C)noc3C)cc2)c1	0	14*	1	4.2*	2	-1	6	0
COC(=O)CCCNC(=O)c1ccc2oc(CCCc3ccccc3)nc2c1	0	4	1	0	2	0	·	·
COC(=O)[C@]12C[C@H](CC(=O)NCCC(C)C)C(=O)N(CCc3ccc(OC)c(OC)c3)C1=C[C@H](C(C)C)O[C@@H]2C1CC1	-1	-3	·	0	·	-1	·	·
O=C(c1ccccc1)c1cnc(-c2ccccc2)s1	3	16*	9.3*	3	4	0	18*	1
COc1cccc(C(=O)Nc2ccc(C3CC3(Cl)Cl)cc2)c1 (configuration not stated)	2	19*	0	3	7	1.2*	18*	1
S=c1[nH]c(-c2ccccc2)cn1/N=C/c1ccc(Br)cc1	0	1	1	1	1	-1	·	·
CC(=O)Nc1ccc(C(=O)NN2C(=O)NC3(CCCCC3)C2=O)cc1	-1	0	1	-1	2	-1	·	·
OCCOCCNc1ncnc2c1cnn2-c1ccc(Cl)cc1	5	15*	3	4.5*	1	0	17*	1
C/C(=C/c1nc(N)n(Cc2ccccc2)c1Cc1ccccc1)Cn1[nH]c(=O)n(-c2ccccc2)c1=O	1	-2	·	-1	·	-2	·	·
Cc1cccc(NC(=O)c2cc3ccccc3o2)c1	6.4*	20*	3	4	3	1.1*	19*	1
CC(=O)C1(C(=O)NCc2ccccc2)CC(c2ccccc2C(F)(F)F)=NO1 (configuration not stated)	-2	4	·	-1	·	-1	·	·
CC1CCc2nc3sc4c(c3c(N)c2C1)CCCC4 (configuration not stated)	-1	14*	-1	3	5	0	11*	0
SMILES	hcDAF12 agonist	hgDAF12 agonist	DAX1 inh-1	DAX1 inh-2	FXN GAA850 act	ssDAF-12 act	hgDAF12 conf	LXRb DAF12 ctr
CCCCN1C(=O)C(=O)N(c2ccccc2)C1=S	4	16*	2	4.1*	5	0	14*	1
Cc1cc(=O)oc2cc(OCC(=O)Nc3nccs3)ccc12	5	20*	1	2	2	0	18*	1
S=C(NN=C(c1ccccc1)c1ccccn1)N(Cc1ccccn1)Cc1ccccn1	-4	-9	-5	-7	-11	-2	·	·
c1ccc(CNn2nnc3ccccc32)cc1	-1	14*	·	2	·	-1	11*	0
CCOC(=O)c1ccc2[nH]c3c(c2c1)CCCC3C(=O)OCC (configuration not stated)	-2	1	-1	0	-1	-2	·	·
CC(C)CSc1nnc2c(n1)[nH]c1ccccc12	6.4*	14*	2	4.0*	3	1.2*	12*	1
N/C(=N\C(=S)Nc1ccccc1)c1ccccc1	6.0*	16*	4.7*	2	4	0	17*	1
NNC(=O)c1ccc(COc2ccc3ccccc3c2)o1	2	6	-1	0	1	-1	·	·
Cc1nc(-c2ccc(NC(=O)c3ccco3)cc2)cs1	-4	-5	-5	0	-9	-2	·	·
Cc1ccc(O)c(C(=O)/C=C/c2ccc3c(c2)OCCCO3)c1	1	6	0	0	5	-1	·	·
O=C(N1CCOCC1)N1CC[C@H]2[C@H](CCCN2Cc2ccccc2)C1	-2	0	·	0	·	-1	·	·
O=C(Nc1cccnc1)c1cc2cc(Br)ccc2o1	5	14*	6.6*	2	2	0	14*	1
CCn1c(O)c(/C=C2\C=Nc3ccccc32)sc1=O	4	14*	2	2	6	0	22*	1
CCCCc1ccc(NC(=O)CC(C)=O)cc1	0	1	1	0	1	-2	·	·
COc1ccc(-n2c(SCC(=O)NCCCSC)nnc2-c2ccncc2)cc1	-1	-2	·	1	·	-1	·	·
O=C(Nc1cccc([N+](=O)[O-])c1)c1[nH]ncc1Cl	4	14*	0	1	5	-1	9	1
O=c1cc(-c2ccc(F)cc2)oc2ccccc12	2	9	2	1	5	0	·	·
Cc1ccc(NC(=O)CNc2ccc(Cl)c(Cl)c2)cc1S(=O)(=O)N(C)C	-5	-6	-3	-3	-1	-2	·	·
CCCC(=O)N(Cc1cc(=O)[nH]c2ccccc12)c1ccc(C)cc1	3	0	0	-1	0	0	·	·

Screens from PubChem.
